# Results reported in the supplement of paper PMC8728848.
# This excerpt belongs to a sample that is enriched for the strongest signals.
# B1: SfaEH (Escherichia coli), Q1RDG5 (protein)
# chain: LLCRNNQTGQVFNSGDTSFRVNVSPVVQYDKSISVLDLSQLVSCQNEDSTGQNYDYLKILKGSGFSPALDTKTYGRLDFTSRPTGYARQLPLQFDLQVTEAFYQYGVWKPFPAKLYLYPAPGVFGKVINNGDLLATLYVNKFSTKGQEAGERNFTWRFYATNDVYIQTGTCRVSSNNVKVDLPSYPGGPVTVPLTVRCDQTQSVSYTLSGPVTGSGNTVFANTAASGSGGVGIQLSDNVGPVPAGQPRSLGQVGSSPVSLGLKASYALTGQASPTPGAVQSVINVTFSYN
# Experiments:
# Assay in all cases: glycan array binding signal (z-score within array); higher = stronger binding
# Details in all cases: glycan notation: IUPAC condensed, linker removed
# [1] = biological target: Fuc(a1-2)Gal
# Method in brief: (§1)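 Glycan array data came from 3228 arrays in the Consortium for Functional Glycomics database, and only arrays with an available protein sequence were kept. Glycan names were put into IUPAC-condensed notation, and columns mapping to the same glycan were averaged. The binding signal is a within-array Z-score, averaged across arrays of one protein sequence run at different concentrations or buffers and across linkers. A negative Z-score can be read as non-binding.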
# [2] = biological target: Fuc(a1-2)Gal(b1-3)GalNAc(b1-4)[Neu5Ac(a2-3)]Gal(b1-4)Glc
# Method in brief: as §1
# [3] = biological target: Fuc(a1-2)Gal(b1-3)[Fuc(a1-4)]GlcNAc(b1-2)Man(a1-3)[Fuc(a1-2)Gal(b1-3)[Fuc(a1-4)]GlcNAc(b1-2)Man(a1-6)]Man(b1-4)GlcNAc(b1-4)[Fuc(a1-6)]GlcNAc(b1-4)[Fuc(a1-6)]GlcNAc
# Method in brief: as §1
# [4] = biological target: Fuc(a1-2)Gal(b1-4)GlcNAc(b1-2)Man(a1-3)[Fuc(a1-2)Gal(b1-4)GlcNAc(b1-2)Man(a1-6)]Man(b1-4)GlcNAc(b1-4)[Fuc(a1-6)]GlcNAc
# Method in brief: as §1
# [5] = biological target: Fuc(a1-2)Gal(b1-4)[Fuc(a1-3)]GlcNAc(b1-3)Gal(b1-4)[Fuc(a1-3)]GlcNAc(b1-3)Gal(b1-4)[Fuc(a1-3)]GlcNAc
# Method in brief: as §1
# [6] = biological target: Fuc(a1-2)[Gal(a1-3)]Gal(b1-4)GlcNAc(b1-2)Man(a1-3)[Fuc(a1-2)[Gal(a1-3)]Gal(b1-4)GlcNAc(b1-2)Man(a1-6)]Man(b1-4)GlcNAc(b1-4)GlcNAc
# Method in brief: as §1
# [7] = biological target: Fuc(a1-2)[Gal(a1-4)]Gal(b1-4)GlcNAc
# Method in brief: as §1
# [8] = biological target: Fuc(a1-3)[Gal(b1-4)]GlcNAc
# Method in brief: as §1
# [9] = biological target: Gal(b1-3)GalNAc(a1-3)[Fuc(a1-2)]Gal(b1-4)Glc
# Method in brief: as §1
# [10] = biological target: Gal(b1-3)GlcNAc(a1-3)Gal(b1-4)GlcNAc
# Method in brief: as §1
# [11] = biological target: Gal(b1-3)GlcNAc(b1-3)Gal(b1-4)GlcNAc(b1-3)Gal(b1-4)GlcNAc(b1-2)[Gal(b1-3)GlcNAc(b1-3)Gal(b1-4)GlcNAc(b1-3)Gal(b1-4)GlcNAc(b1-6)]Man(a1-6)[Gal(b1-3)GlcNAc(b1-3)Gal(b1-4)GlcNAc(b1-3)Gal(b1-4)GlcNAc(b1-2)Man(a1-3)]Man(b1-4)GlcNAc(b1-4)[Fuc(a1-6)]GlcNAc
# Method in brief: as §1
# [12] = biological target: Gal(b1-3)[Fuc(a1-4)]GlcNAc(b1-3)Gal(b1-3)[Fuc(a1-4)]GlcNAc
# Method in brief: as §1
# [13] = biological target: Gal(b1-3)[Neu5Ac(a2-6)]GlcNAc(b1-4)Gal(b1-4)Glc
# Method in brief: as §1
# [14] = biological target: Gal(b1-4)GlcNAc(b1-2)[Gal(b1-4)GlcNAc(b1-4)]Man(a1-3)[GlcNAc(b1-4)][Gal(b1-4)GlcNAc(b1-2)[Gal(b1-4)GlcNAc(b1-6)]Man(a1-6)]Man(b1-4)GlcNAc(b1-4)GlcNAc
# Method in brief: as §1
# [15] = biological target: Gal(b1-4)GlcNAc(b1-3)Gal(b1-3)GlcNAc
# Method in brief: as §1
# [16] = biological target: Gal(b1-4)GlcNAc(b1-3)Gal(b1-4)GlcNAc(b1-3)Gal(b1-4)GlcNAc
# Method in brief: as §1
# [17] = biological target: Gal(b1-4)GlcNAc(b1-3)Gal(b1-4)GlcNAc(b1-3)Gal(b1-4)GlcNAc(b1-3)Gal(b1-4)GlcNAc(b1-2)Man(a1-3)[Gal(b1-4)GlcNAc(b1-3)Gal(b1-4)GlcNAc(b1-3)Gal(b1-4)GlcNAc(b1-3)Gal(b1-4)GlcNAc(b1-2)Man(a1-6)]Man(b1-4)GlcNAc(b1-4)[Fuc(a1-6)]GlcNAc
# Method in brief: as §1
# [18] = biological target: Gal(b1-4)GlcNAc(b1-3)Gal(b1-4)GlcNAc(b1-3)Gal(b1-4)GlcNAc(b1-3)Gal(b1-4)GlcNAc(b1-2)[Gal(b1-4)GlcNAc(b1-3)Gal(b1-4)GlcNAc(b1-3)Gal(b1-4)GlcNAc(b1-3)Gal(b1-4)GlcNAc(b1-6)]Man(a1-6)[Gal(b1-4)GlcNAc(b1-3)Gal(b1-4)GlcNAc(b1-3)Gal(b1-4)GlcNAc(b1-3)Gal(b1-4)GlcNAc(b1-2)Man(a1-3)]Man(b1-4)GlcNAc(b1-4)[Fuc(a1-6)]GlcNAc
# Method in brief: as §1
# [19] = biological target: Gal(b1-4)GlcNAc(b1-3)Gal(b1-4)GlcNAc(b1-3)Gal(b1-4)GlcNAc(b1-3)Gal(b1-4)GlcNAc(b1-3)Gal(b1-4)GlcNAc(b1-2)Man(a1-3)[Gal(b1-4)GlcNAc(b1-3)Gal(b1-4)GlcNAc(b1-3)Gal(b1-4)GlcNAc(b1-3)Gal(b1-4)GlcNAc(b1-3)Gal(b1-4)GlcNAc(b1-2)Man(a1-6)]Man(b1-4)GlcNAc(b1-4)GlcNAc
# Method in brief: as §1
# [20] = biological target: Gal(b1-4)GlcNAc(b1-3)Gal(b1-4)GlcNAc(b1-6)[Gal(b1-3)]GalNAc
# Method in brief: as §1
# [21] = biological target: Gal(b1-4)GlcNAc(b1-3)[Gal(b1-4)GlcNAc(b1-6)]Gal(b1-4)GlcNAc
# Method in brief: as §1
# [22] = biological target: Gal3S6S(b1-4)GlcNAc
# Method in brief: as §1
# [23] = biological target: Gal6S(b1-3)GlcNAc6S
# Method in brief: as §1
# [24] = biological target: Gal6S(b1-4)Glc
# Method in brief: as §1
# [25] = biological target: GalNAc(b1-4)GlcNAc
# Method in brief: as §1
# [26] = biological target: GalNAc3S(b1-4)GlcNAc
# Method in brief: as §1
# [27] = biological target: GalNAc3S(b1-4)GlcNAc3S
# Method in brief: as §1
# [28] = biological target: GalNAc3S(b1-4)[Fuc(a1-3)]GlcNAc
# Method in brief: as §1
binder,measurement,setting,value
B1,glycan array binding signal (z-score),[1],-0.532
same,glycan array binding signal (z-score),[2],-0.413
same,glycan array binding signal (z-score),[3],1.21
same,glycan array binding signal (z-score),[4],-0.238
same,glycan array binding signal (z-score),[5],1.77
same,glycan array binding signal (z-score),[6],-0.531
same,glycan array binding signal (z-score),[7],0.037
same,glycan array binding signal (z-score),[8],-0.018
same,glycan array binding signal (z-score),[9],-0.503
same,glycan array binding signal (z-score),[10],-0.23
same,glycan array binding signal (z-score),[11],3.4
same,glycan array binding signal (z-score),[12],0.274
same,glycan array binding signal (z-score),[13],-0.638
same,glycan array binding signal (z-score),[14],1.56
same,glycan array binding signal (z-score),[15],0.732
same,glycan array binding signal (z-score),[16],0.382
same,glycan array binding signal (z-score),[17],-0.08
same,glycan array binding signal (z-score),[18],3.01
same,glycan array binding signal (z-score),[19],2.05
same,glycan array binding signal (z-score),[20],-0.15
same,glycan array binding signal (z-score),[21],0.131
same,glycan array binding signal (z-score),[22],2.12
same,glycan array binding signal (z-score),[23],-0.513
same,glycan array binding signal (z-score),[24],-0.148
same,glycan array binding signal (z-score),[25],-0.125
same,glycan array binding signal (z-score),[26],-0.199
same,glycan array binding signal (z-score),[27],0.153
same,glycan array binding signal (z-score),[28],2.28
